Mm-Cpn inhibitor = inhibitors of Methanococcus maripaludis chaperonin TRiC (MmCpn); purified Mm-Cpn ATPase, ADP Transcreener TR-FRET; Potency, µM (doses to about 76.9 µM), for inactives: at the top dose activity, negative = inhibition, most hits filed as inhibitors; hit rate 0.031% among 330,000; AID 504842; note: % is set by controls: 0 for no effect and ±100 for the full control effect; nearly all actives have a fitted effect of over 80% in size
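Eu-cryptate anti-ADP/ADP-d2 competition gives a ratio inversely related to ADP. Enzyme at 25 nM was pre-exposed to compound for 10 min, then given 10 uM ATP for 30 min, 37°C throughout.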
aSyn rescue = alpha-synuclein toxicity inhibition in yeast; Yeast expressing alpha-synuclein, growth rescue, BacTiter-Glo, 24 h; Potency, µM (highest dose often 46.1 µM), for inactives: top-dose growth rescue (activation), usual class: activators; hit rate 0.14% among 370,000; AID 652106; note: % of control where 0% means no effect; nearly all actives have a fitted effect of over 65% in size
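Screening used galactose-induced yeast with toxic alpha-synuclein levels, exposed to compound for 24 hr at 30 deg C. Cell growth, read with BacTiter-Glo luminescence, gave the measured signal.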
TDP-43 yeast inh = inhibitors of TDP-43 toxicity in yeast | TDP-43 expressing yeast growth rescue, BacTiter-Glo, 24 h | Potency, µM (series often up to 46.1 µM), inactives show top-dose growth rescue (activation), actives largely listed as activators | hit rate 1.8% among 410,000 | AID 652104; note: % of control where 0% means no effect; nearly all actives have a fitted effect of over 50% in size
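Readout is BacTiter-Glo luminescence of cell growth, so inhibitors register as activators. TDP-43-expressing yeast at OD600=0.02 in galactose medium, after raffinose pregrowth to mid-log, were incubated with compound for 24 hr at 30 deg C.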
ClpP mod = qHTS Assay for Activators of ClpP; hit rate 1.9% among 340,000; Potency, µM (top dose mostly 57.5 µM), without a hit: top-dose activity change, negative = active; ATP-dependent Clp protease proteolytic subunit (Bacillus subtilis (strain 168)), P80244; purified B. subtilis ClpP, FRET peptide cleavage, 20 min; active = well fitted falling curve with a large enough effect; inconclusive = small, poorly fitted or top-dose-only effect; inactive = no such curve, though single readings can be large or run the other way; note: the source files actives as falling curves though it sought activators and does not explain the sign; nearly all actives have a fitted effect of over 65% in size
Target sequence (P80244 whole entry, looked up): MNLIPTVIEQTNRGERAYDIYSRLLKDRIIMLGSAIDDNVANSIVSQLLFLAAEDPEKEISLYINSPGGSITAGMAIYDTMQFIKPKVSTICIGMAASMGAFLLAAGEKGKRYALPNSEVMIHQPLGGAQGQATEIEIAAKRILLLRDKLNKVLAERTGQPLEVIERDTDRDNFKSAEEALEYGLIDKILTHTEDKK
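FRET quenching reversal measured ClpP activation: 10 microg/mL B. subtilis ClpP at pH 8 with the FRET-FV decapeptide, read at 430 nm after 320 nm excitation. The 20-min minus 0-min signal was scaled between DMSO/no-enzyme wells and ADEP (5.8 microM final).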
FUS yeast rescue = rescues growth of FUS-expressing yeast; S. cerevisiae FUS-expressing, growth rescue, OD600, 24 h; Potency, µM (series often up to 76.6 µM), usual class: activators; hit rate 0.24% among 390,000; AID 1347120;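 note: plate controls were DMSO vehicle for no effect and reference control for full effect; nearly all actives have a fitted effect of over 55% in size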
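Restored growth of FUS-toxic S. cerevisiae, read as 600 nm absorbance after 24 h at 30C in galactose medium (starting OD 0.005). Controls CP55940 and DMSO.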
Abeta yeast res = compounds reversing amyloid beta toxicity in yeast. hit rate 0.063% among 410,000. Potency, µM (top dose mostly 46.1 µM), most hits filed as activators. AID 1347071. yeast expressing A-beta42, growth rescue, OD600, 48 h; response scale: 0% DMSO, 100% iron-clioquinol control; note: nearly all actives have a fitted effect of over 55% in size
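Growth rescue measured by 600 nm absorbance after 48 h yeast culture at 30 C with compound. Values normalized between DMSO and an equimolar ferric chloride plus clioquinol control.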
The depositor's hits bear a star; i = inactive; ? = inconclusive; . = not tested or not shown; [ ] = dose if it differs, or a comment. The list is not random: actives were taken first. Their share in the collection is about 3.6%. Unless noted, calls come from the whole dose curve; as a rule, active = well fitted curve in the direction sought with a large enough effect; inconclusive = small, poorly fitted or top-dose-only effect, or another doubt; inactive = no such curve, though single readings can be large; an effect the other way counts as inactive or inconclusive. Potency is the fitted concentration of half-maximal effect.

SMILES | Mm-Cpn inhibitor | aSyn rescue | TDP-43 yeast inh | ClpP mod | FUS yeast rescue | Abeta yeast res
Cc1c(C(=O)N2CCC3(CC2)CC(=O)c2ccccc2O3)cccc1[N+](=O)[O-] | 0% | 0% | ? | -16% | i | i
S=C(Nc1ccccc1)Nc1ccccc1-n1cccc1 | -10% | 16% | ? | -22% | i | 13µM*
CC(=O)Nc1ccc2[nH]c(C)c(CC=C(Cl)Cl)c(=O)c2c1 | -3%[15.4 µM] | 2% | -8% | 32µM* | i | i
COc1ccc(NC(=O)C2=C(C)Nc3ncnn3C2c2sccc2C)cc1 (stereo not drawn) | . | 2% | 22% | 1% | i | i
O=C(Nc1ccc(F)cc1)c1ccc(Cn2nc(N3CCN(c4ccccc4)CC3)ccc2=O)o1 | . | . | 22µM* | 0% | ? | i
CCOC(=O)C1(Cc2ccccc2)CCN(Cc2ccc(C)cc2)CC1 | . | . | . | . | i | .
Cc1ccc(Cl)cc1N1CCN(C(=O)c2noc(C)c2[N+](=O)[O-])CC1 | 1% | 2% | 13µM* | 1% | i | i
CCOc1cc2[nH]c(=O)n(CCCC(=O)NCc3ccco3)c(=O)c2cc1OCC | 0% | 1% | 7% | 25µM* | i | i
CCOc1ccc(-c2cc(NC(=O)c3ccccc3)c(C(=O)OC)s2)cc1 | . | . | 19% | 35µM* | i | i
CCOC(=O)c1cc(-c2ccc(OC)cc2F)nc2c1c(C)nn2CCC#N | 1% | 9% | -7% | 25µM* | i | i
CCc1ccc(NC(=O)COC(=O)c2ccccc2OCC(=O)N(C)C)cc1 | . | -1% | . | -4% | . | .
O=C(CCNS(=O)(=O)c1ccc2c(c1)CCN2C(=O)C1CC1)N1CCN(c2cccc(Cl)c2)CC1 | . | 0% | -18% | -3% | ? | i
CCc1ccc([C@H]2C(C(=O)O)=C[C@@H](C(C)(C)C)N2S(=O)(=O)c2ccc(C)cc2)cc1 | 0% | -14% | 14µM* | 0% | i | i
COc1cc(F)ccc1-c1csc(C(O)c2ccc(F)cc2)n1 (stereo not drawn) | . | 0% | ? | -1% | i | ?
Nc1ccccc1Nc1cc(-c2ccccc2)nn1-c1cccc(Cl)c1 | 1% | -1% | ? | 1% | ? | i
Cc1cc(C)c([N+](=O)[O-])cc1-c1ccc(/C=N/c2c(-c3ccco3)nc3ccccn23)o1 | -1% | 4% | 14µM* | ? | i | i
Cc1cccc(NC(=O)c2c(N)sc3c2CCC(C)C3)c1 (stereo not drawn) | . | . | ? | 2% | i | i
CCCCSCCCNC(=O)C1CCC(CNS(=O)(=O)c2c(C)cc(C)cc2C)CC1 (stereo not drawn) | . | . | 3% | 1% | ? | i
COc1ccc(OCC(O)COc2ccc(C(=O)O)cc2)cc1 (stereo not drawn) | 0% | . | . | -2% | i | i
Clc1ccc(-c2nc3ccc(Br)cn3c2Cc2ccsc2)cc1 | . | -17% | 35µM* | -3% | i | i
O=C(NCc1ccc(Cl)cc1)c1cc2c(s1)-c1ccccc1SC2 | . | . | 17% | 32µM* | i | i
N/C(=N\OC(=O)c1ccccc1Cl)c1cccc([N+](=O)[O-])c1 | 0% | -32% | 11µM* | -3% | i | i
O=c1[nH]c2cc(Br)c(Br)nc2[nH]1 | . | . | . | . | i | .
COC1CCCCC1NS(=O)(=O)c1ccccc1 (stereo not drawn) | -15% | 3% | 14% | 28µM* | i | i
Cc1ccc(NC(=O)Cn2nc(C(F)(F)F)c3c2CCCC3)cc1C | . | . | 3% | -2% | i | i
COc1cc2ncnc(NCc3ccccc3C)c2cc1OC | 0% | -6% | 2% | -26% | i | i
N/C(Cc1ccc([N+](=O)[O-])cc1)=N\OC(=O)c1ccc([N+](=O)[O-])cc1 | -3% | 0% | 18µM* | 1% | . | i
O=C(N[C@@H]1C/C=C\C[C@H](CC(=O)N(CCO)Cc2ccccc2)C(=O)N[C@@H](Cc2ccccc2)COC1=O)OCC1c2ccccc2-c2ccccc21 | -2% | 7% | 9% | -3% | 32µM* | i

Source: PubChem BioAssay (National Center for Advancing Translational Sciences (NCATS))
